From PubChem BioAssay (NCATS)
Unmarked numbers belong to inactive results. Inconclusive results are not listed. Active and inactive are the calls of the source. Unless noted, the call rests on the fitted dose curve; in most records, active means well fitted curve in the direction sought with a large enough effect; inconclusive means small, poorly fitted or top-dose-only effect, or another doubt; inactive means no such curve, though single readings can be large; an effect the other way counts as inactive or inconclusive.

How the values were obtained:
[1] = molecular target: Lysosomal acid glucosylceramidase (Homo sapiens) (UniProt P04062); test: Glucocerebrosidase-p2 (AID 348; in the data active means potency below about 10 µM; further: potency means the concentration at half of the fitted maximal effect); details: purified GBA, blue fluorogenic substrate, 40 min
Chain of Lysosomal acid glucosylceramidase (Homo sapiens) (P04062 whole entry, looked up): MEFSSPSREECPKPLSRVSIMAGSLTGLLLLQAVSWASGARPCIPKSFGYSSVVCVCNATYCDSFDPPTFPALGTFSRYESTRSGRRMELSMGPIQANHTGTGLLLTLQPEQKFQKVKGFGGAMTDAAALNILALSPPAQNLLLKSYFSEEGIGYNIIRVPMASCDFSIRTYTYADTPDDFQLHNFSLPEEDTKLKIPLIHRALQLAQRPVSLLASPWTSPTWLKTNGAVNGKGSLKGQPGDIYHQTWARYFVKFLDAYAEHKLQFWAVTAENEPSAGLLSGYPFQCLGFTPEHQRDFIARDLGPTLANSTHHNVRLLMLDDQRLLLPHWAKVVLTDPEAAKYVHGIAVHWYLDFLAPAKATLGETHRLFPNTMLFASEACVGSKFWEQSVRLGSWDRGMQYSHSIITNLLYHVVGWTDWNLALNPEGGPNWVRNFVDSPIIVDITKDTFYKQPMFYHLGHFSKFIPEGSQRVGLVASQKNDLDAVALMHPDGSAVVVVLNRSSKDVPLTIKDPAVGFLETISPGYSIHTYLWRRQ
Summary of the method: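 Normal human glucocerebrosidase (0.2 nM) with blue fluorogenic substrate (80 uM final) in citrate/phosphate pH 5.9 with 10mM sodium taurocholate, 0.01% tween-20; 40 min RT, NaOH/glycine stop; fluorescence Ex 365/Em 440; AC50 from a titration from 0.6 nM upwards.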

[2] = AP1 Signaling Pathway (AID 357; active means well fitted curve in either direction with a large enough effect, not every such curve was filed as active;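 further: ME-180 reporter cells stimulated with EGF at its EC50 level; on the % scale 0 is the no-effect control and ±100 the full control effect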); details: ME-180 AP-1-bla reporter, EGF-induced, beta-lactamase ratio, 5 h; at 7.69 µM (top of the series) unless noted
Summary of the method: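 Cells are seeded overnight, exposed to compound titrations and an EC50 level of EGF for 5 hours at 37 °C, then loaded with CCF4 dye for 2.5 hours. Beta-lactamase activity under the AP-1 element is read as a blue/green ratio.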

[3] = molecular target: Cytochrome P450 1A2 (Homo sapiens) (UniProt P05177); test: p450-cyp1a2 (AID 410; calls by dose curve; further: potency means the concentration at half of the fitted maximal effect); details: recombinant CYP1A2, luciferin-ME demethylation, luminescence; series mostly up to 57 µM
Chain of Cytochrome P450 1A2 (Homo sapiens) (P05177 whole entry, looked up): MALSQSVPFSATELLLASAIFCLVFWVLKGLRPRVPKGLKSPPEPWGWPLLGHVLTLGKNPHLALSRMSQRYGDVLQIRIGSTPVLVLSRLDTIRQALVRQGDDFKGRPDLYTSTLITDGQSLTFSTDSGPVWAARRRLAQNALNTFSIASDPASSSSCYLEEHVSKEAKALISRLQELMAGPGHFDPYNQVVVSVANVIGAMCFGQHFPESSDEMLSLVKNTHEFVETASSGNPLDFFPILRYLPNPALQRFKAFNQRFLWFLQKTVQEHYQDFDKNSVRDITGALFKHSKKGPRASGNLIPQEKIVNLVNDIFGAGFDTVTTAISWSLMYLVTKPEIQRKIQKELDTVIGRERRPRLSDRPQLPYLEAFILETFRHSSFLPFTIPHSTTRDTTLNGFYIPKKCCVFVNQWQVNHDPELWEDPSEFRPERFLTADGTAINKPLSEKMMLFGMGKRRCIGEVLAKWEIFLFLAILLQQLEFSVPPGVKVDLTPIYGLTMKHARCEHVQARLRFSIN
Summary of the method: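 O-Demethylation of luciferin 6' methyl ether by human CYP1A2 is monitored as luciferase luminescence. Substrate sits at Km (100uM); enzyme is 20nM. Values are scaled to 57 uM furafylline as maximal inhibition.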

[4] = NFAT Signaling Pathway (AID 444; active means well fitted curve in either direction with a large enough effect, not every such curve was filed as active;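 further: carbachol stimulus at about its EC50 of 1 µM final; on the % scale 0 is the no-effect control and ±100 the full control effect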); details: Jurkat NFAT-bla M1, carbachol, beta-lactamase ratio, 5 h; at 7.69 µM (top of the series) unless noted
Summary of the method: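 Jurkat cells with NFAT-driven β-lactamase reporter and co-expressed M1 receptor, stimulated with carbachol (final 1 uM, ~EC50), compound titration, 5 h at 37 °C. CCF4 loaded 1 h at RT; 460/530 nm ratio gave %activity and AC50.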

[5] = Stat Signaling Pathway (AID 446; active means well fitted curve in either direction with a large enough effect, not every such curve was filed as active;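 further: ME-180 cervical cancer cells given 40 pM IL-6 alongside compound; SIE-controlled beta-lactamase reporter measured as 460/530 nm FRET emission ratio; on the % scale 0 is the no-effect control and ±100 the full control effect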); details: ME-180 (cervical carcinoma) SIE beta-lactamase reporter, IL-6 stimulated, 5 h; at 7.69 µM (top of the series) unless noted
Summary of the method: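 Normalization used AC90 stimulation (300 pM IL-6) and AC90 inhibition (125 nM pan-JAK inhibitor at 40 pM IL-6). The underlying signal is SIE-driven beta-lactamase in ME-180 cells after 5 h IL-6 exposure with compound.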

[6] = molecular target: Glucocorticoid receptor (Homo sapiens) (UniProt P04150); test: GR-GFP Redistribution (AID 450;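 active means compounds whose dose series gives a full or clear partial fitted curve of increased nuclear translocation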; further: potency means the concentration at half of the fitted maximal effect); details: U2OS GR-GFP nuclear translocation, laser cytometry, 2 h
Chain of Glucocorticoid receptor (Homo sapiens) (P04150 whole entry, looked up, the tested form may be a part): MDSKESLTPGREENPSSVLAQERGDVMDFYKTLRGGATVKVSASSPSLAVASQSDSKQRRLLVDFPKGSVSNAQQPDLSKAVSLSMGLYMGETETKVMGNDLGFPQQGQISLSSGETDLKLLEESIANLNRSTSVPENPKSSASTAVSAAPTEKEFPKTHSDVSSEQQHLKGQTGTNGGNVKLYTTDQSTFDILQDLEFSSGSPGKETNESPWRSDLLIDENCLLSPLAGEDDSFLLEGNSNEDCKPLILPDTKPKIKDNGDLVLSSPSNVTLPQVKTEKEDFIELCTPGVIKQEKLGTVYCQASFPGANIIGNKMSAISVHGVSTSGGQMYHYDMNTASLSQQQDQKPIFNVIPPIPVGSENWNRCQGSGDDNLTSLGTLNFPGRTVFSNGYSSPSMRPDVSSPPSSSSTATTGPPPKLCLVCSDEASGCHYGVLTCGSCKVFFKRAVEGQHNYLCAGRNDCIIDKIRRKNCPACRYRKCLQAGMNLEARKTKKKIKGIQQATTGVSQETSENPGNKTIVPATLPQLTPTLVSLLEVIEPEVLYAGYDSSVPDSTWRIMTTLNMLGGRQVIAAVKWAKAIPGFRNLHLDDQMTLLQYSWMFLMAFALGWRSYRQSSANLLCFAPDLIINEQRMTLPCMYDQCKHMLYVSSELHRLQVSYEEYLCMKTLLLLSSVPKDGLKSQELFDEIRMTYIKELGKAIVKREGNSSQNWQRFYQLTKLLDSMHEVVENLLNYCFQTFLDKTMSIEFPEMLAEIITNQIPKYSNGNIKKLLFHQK

[7] = molecular target: Glucocorticoid receptor (Homo sapiens) (UniProt P04150); test: GR-EFC Redistribution (AID 451; calls by dose curve; further: potency means the concentration at half of the fitted maximal effect); details: CHO-K1 GR-EFC translocation, beta-gal luminescence, 2 h
Summary of the method: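 CHO-K1 cells expressing nuclear EA and GR-ED fragments of b-gal; compounds titrated up to 46 uM final, 2 h at 37 C. GR nuclear translocation read as complemented b-gal luminescence after 1 h RT detection.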

[8] = molecular target: Mitogen-activated protein kinase 10 (Mus musculus) (UniProt Q61831); test: JNK3 AlphaScreen Assay (AID 530; active means well fitted curve in either direction with a large enough effect, not every such curve was filed as active;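 further: kinase came from lysate of stimulated human HepG2 cells; signal reports phosphorylation of biotinylated GST-cJun 1-79 at Ser73 with 10 µM ATP; on the % scale 0 is the no-effect control and ±100 the full control effect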); details: JNK3 lysate, c-Jun phosphorylation; series mostly up to 57.1 µM
Summary of the method: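 Activity was read by AlphaScreen after JNK3-containing HepG2 lysate (cytokine pre-activated) phosphorylated biotinylated GST-cJun with 10 uM ATP at room temperature. Phospho-Ser73 cJun antibody with Protein-A acceptor beads provided detection.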

[9] = molecular target: Cytochrome P450 3A4 (Homo sapiens) (UniProt P08684); test: qHTS Assay for Activators of Cytochrome P450 3A4 (AID 885); details: recombinant CYP3A4, Luciferin-PPXE luminescence, 60 min; series mostly up to 57.1 µM; further: nearly all actives have a fitted effect of over 65% in size
Chain of Cytochrome P450 3A4 (Homo sapiens) (P08684 whole entry, looked up): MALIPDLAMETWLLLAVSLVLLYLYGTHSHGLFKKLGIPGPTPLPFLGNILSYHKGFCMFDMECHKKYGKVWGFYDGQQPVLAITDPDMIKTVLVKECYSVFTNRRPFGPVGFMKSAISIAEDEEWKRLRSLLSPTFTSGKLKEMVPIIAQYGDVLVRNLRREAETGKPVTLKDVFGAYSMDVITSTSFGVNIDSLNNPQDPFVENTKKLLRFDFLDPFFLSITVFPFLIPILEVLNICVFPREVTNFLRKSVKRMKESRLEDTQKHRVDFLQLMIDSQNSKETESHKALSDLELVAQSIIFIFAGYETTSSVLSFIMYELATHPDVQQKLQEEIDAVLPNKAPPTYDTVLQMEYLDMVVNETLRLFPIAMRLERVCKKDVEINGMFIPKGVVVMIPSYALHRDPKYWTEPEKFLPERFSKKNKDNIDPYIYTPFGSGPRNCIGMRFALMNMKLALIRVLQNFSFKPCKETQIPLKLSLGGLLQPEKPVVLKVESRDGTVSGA
Summary of the method: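 Human CYP3A4 dealkylates Luciferin-PPXE to luciferin, which luciferase detection converts to light. Substrate was at its KM (25uM), buffer 200mM KPO4, reaction 60 min at RT.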

[10] = molecular target: Cytochrome P450 2C19 (Homo sapiens) (UniProt P33261); test: qHTS Assay for Inhibitors and Substrates of Cytochrome P450 2C19 (AID 899); details: recombinant CYP2C19, luciferin-H EGE luminescence; series mostly up to 57.1 µM; further: potency means the concentration at half of the fitted maximal effect; nearly all actives have a fitted effect of over 60% in size
Chain of Cytochrome P450 2C19 (Homo sapiens) (P33261 whole entry, looked up): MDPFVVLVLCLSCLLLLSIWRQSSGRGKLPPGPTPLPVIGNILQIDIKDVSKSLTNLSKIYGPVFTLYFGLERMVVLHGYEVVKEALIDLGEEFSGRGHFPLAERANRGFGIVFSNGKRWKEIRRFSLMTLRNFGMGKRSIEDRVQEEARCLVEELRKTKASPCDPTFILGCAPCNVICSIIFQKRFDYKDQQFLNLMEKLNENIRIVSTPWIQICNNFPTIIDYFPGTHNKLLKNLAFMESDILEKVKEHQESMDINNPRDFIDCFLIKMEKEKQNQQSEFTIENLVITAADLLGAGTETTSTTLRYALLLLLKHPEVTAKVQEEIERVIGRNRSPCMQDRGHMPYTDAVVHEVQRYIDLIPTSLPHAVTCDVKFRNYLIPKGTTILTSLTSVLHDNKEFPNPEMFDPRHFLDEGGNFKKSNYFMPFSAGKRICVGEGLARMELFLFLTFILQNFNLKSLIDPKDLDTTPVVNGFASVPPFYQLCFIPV
Summary of the method: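 Signal comes from luciferase acting on luciferin released by CYP2C19-mediated hydroxylation of Luciferin-H EGE, 10uM (KM). Assay mix: 5nM enzyme, 50mM KPO4; 60 min at 37C with NADPH regeneration. Data normalized against 57uM ketoconazole.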

[11] = molecular target: Dual specificity protein kinase CLK4 (Homo sapiens) (UniProt Q9HAZ1); test: qHTS Assay for Inhibitors of CDC-like Kinase 4 (Kinase-Glo Assay) (AID 1770); details: recombinant Clk4, Kinase-Glo ATP depletion luminescence; series mostly up to 66.7 µM; further: nearly all actives have a fitted effect of over 65% in size; further: potency means the concentration at half of the fitted maximal effect
Chain of Dual specificity protein kinase CLK4 (Homo sapiens) (Q9HAZ1 whole entry, looked up): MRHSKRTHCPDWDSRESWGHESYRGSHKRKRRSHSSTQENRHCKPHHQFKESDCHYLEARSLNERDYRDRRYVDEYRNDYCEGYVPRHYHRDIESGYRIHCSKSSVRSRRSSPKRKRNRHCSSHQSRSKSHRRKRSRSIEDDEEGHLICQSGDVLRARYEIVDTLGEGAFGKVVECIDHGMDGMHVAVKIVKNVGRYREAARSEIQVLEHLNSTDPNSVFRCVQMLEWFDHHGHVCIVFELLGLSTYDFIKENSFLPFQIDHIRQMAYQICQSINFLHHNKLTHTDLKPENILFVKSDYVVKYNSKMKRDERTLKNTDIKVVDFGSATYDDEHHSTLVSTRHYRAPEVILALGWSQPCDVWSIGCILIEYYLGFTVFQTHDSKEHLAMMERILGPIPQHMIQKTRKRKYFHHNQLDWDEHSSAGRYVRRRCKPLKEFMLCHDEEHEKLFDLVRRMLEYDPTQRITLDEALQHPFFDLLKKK
Summary of the method: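 Readout: Kinase-Glo luminescence from ATP left after a 4.5 h room-temperature reaction of 25 nM Clk4 with 100 uM RS peptide and 1 uM ATP (final). Buffer: 25 mM Tris pH 7.5, 10 mM MgCl2.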

[12] = molecular target: Dual specificity protein kinase CLK4 (Homo sapiens) (UniProt Q9HAZ1); test: qHTS Assay for Inhibitors of CDC-like Kinase 4 (ADP-Glo Assay) (AID 1771); details: recombinant CLK4, ADP-Glo luminescence; series mostly up to 80 µM; further: nearly all actives have a fitted effect of over 70% in size; further: potency means the concentration at half of the fitted maximal effect
Summary of the method: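 Compounds are pin-transferred onto substrate mix (100 uM RS peptide, 1 uM ATP), then 25 nM Clk4 is added. After 1 hr at room temperature, ADP-Glo reagent runs 45 min, detection reagent 30 min, then luminescence is read.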

[13] = molecular target: Dual specificity protein kinase CLK4 (Homo sapiens) (UniProt Q9HAZ1); test: qHTS Assay for Inhibitors of CDC-like Kinase 4 (ADP-FP Assay) (AID 1795); details: Transcreener ADP fluorescence polarization; series mostly up to 50 µM; further: nearly all actives have a fitted effect of over 60% in size; further: potency means the concentration at half of the fitted maximal effect
Summary of the method: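 FP readout: Orange Transcreener ADP2 tracer (4 nM) plus ADP antibody, read after 30 min at room temperature. Kinase step: 6.25 nM Clk4, 100 uM RS peptide, 1 uM ATP, pH 7.5, 1 h.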

[14] = molecular target: Ubiquitin carboxyl-terminal hydrolase 1 (Homo sapiens) (UniProt O94782); test: Inhibitors of USP1/UAF1: Pilot qHTS (AID 504865); details: purified USP1/UAF1, Ub-rhodamine cleavage fluorescence; series mostly up to 54.9 µM;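 further: rhodamine fluorescence freed from ubiquitin-rhodamine substrate followed over time; top concentration of the series differs between compounds; on the % scale 0 is the no-effect control and ±100 the full control effect; nearly all actives have a fitted effect of over 35% in size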
Summary of the method: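 1nM USP1/UAF1 + cpd, 15 min RT; start w/ Ub-Rho 150nM final; kinetic FL 480/540 nm, 6 reads q60 s. Buffer 50mM HEPES pH 7.8, 0.5mM EDTA, 1mM TCEP, 0.01% Tween-20, 0.1 mg/ml BSA.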

[15] = Primary qHTS for small molecule stabilizers of the endoplasmic reticulum resident proteome: Secreted ER Calcium Modulated Protein (SERCaMP) assay (AID 1508630); details: SH-SY5Y GLuc-SERCaMP (Gaussia luciferase released on ER calcium loss) secretion, thapsigargin, luminescence; series mostly up to 38.4 µM; further: on the % scale 0 is the no-effect control and ±100 the full control effect
Summary of the method: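 The SH-SY5Y reporter protocol was run at 3 concentrations up to 38.3 uM (primary) or 11 concentrations (follow-up): 16 h compound, 100 nM thapsigargin for 4 h, then extracellular luciferase luminescence.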

[16] = molecular target: Cytochrome P450 3A4 (Homo sapiens) (UniProt P08684); test: qHTS Assay for Inhibitors and Substrates of Cytochrome P450 3A4 (AID 884); details: recombinant CYP3A4, Luciferin-PPXE luminescence; series mostly up to 57.1 µM; further: nearly all actives have a fitted effect of over 50% in size; further: potency means the concentration at half of the fitted maximal effect
Summary of the method: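 Luminescent readout of luciferin produced by CYP3A4 (20 nM) dealkylation of Luciferin-PPXE, 25 uM (its KM). NADPH-driven reaction ran 60 min at RT after 10 min compound preincubation; data scaled to 57 uM ketoconazole as 100% inhibition.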

[17] = molecular target: Cytochrome P450 2D6 (Homo sapiens) (UniProt P10635); test: qHTS Assay for Inhibitors and Substrates of Cytochrome P450 2D6 (AID 891); details: recombinant CYP2D6, luciferin-ME EGE luminescence; series mostly up to 57.1 µM; further: potency means the concentration at half of the fitted maximal effect; nearly all actives have a fitted effect of over 60% in size
Chain of Cytochrome P450 2D6 (Homo sapiens) (P10635 whole entry, looked up): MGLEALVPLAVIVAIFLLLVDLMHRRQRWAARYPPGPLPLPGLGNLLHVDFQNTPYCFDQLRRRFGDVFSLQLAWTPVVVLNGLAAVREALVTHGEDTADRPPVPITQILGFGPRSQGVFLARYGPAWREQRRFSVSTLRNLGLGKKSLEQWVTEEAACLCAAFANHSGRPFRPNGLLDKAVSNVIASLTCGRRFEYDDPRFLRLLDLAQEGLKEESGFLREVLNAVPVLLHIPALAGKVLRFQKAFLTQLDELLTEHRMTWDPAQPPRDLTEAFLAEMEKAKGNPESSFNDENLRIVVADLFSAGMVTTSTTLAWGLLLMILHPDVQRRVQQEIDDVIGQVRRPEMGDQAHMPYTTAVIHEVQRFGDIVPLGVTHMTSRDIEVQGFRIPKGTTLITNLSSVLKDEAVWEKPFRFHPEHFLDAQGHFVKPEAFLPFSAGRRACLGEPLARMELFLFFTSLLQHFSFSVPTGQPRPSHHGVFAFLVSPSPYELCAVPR
Summary of the method: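 Luminescent read-out of luciferin formed by 5 nM human CYP2D6 demethylating 30 uM Luciferin-ME EGE (Km level) over 60 min at room temperature after NADPH regeneration addition. Data normalized to full inhibition by 1.43 uM quinidine.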

[18] = molecular target: 3',5'-cyclic-AMP phosphodiesterase 4B (Homo sapiens) (UniProt Q07343); test: qHTS Assay for Inhibitors of PDE-IV (AID 607; active means well fitted activation curve with a large enough effect in the main read-out, with a control signal flat, not every such curve was filed as active; further: % of control where 0% means no effect); details: HEK293 ACTOne CNG channel cells, membrane potential fluorescence; series mostly up to 22.9 µM
Chain of 3',5'-cyclic-AMP phosphodiesterase 4B (Homo sapiens) (Q07343 whole entry, looked up): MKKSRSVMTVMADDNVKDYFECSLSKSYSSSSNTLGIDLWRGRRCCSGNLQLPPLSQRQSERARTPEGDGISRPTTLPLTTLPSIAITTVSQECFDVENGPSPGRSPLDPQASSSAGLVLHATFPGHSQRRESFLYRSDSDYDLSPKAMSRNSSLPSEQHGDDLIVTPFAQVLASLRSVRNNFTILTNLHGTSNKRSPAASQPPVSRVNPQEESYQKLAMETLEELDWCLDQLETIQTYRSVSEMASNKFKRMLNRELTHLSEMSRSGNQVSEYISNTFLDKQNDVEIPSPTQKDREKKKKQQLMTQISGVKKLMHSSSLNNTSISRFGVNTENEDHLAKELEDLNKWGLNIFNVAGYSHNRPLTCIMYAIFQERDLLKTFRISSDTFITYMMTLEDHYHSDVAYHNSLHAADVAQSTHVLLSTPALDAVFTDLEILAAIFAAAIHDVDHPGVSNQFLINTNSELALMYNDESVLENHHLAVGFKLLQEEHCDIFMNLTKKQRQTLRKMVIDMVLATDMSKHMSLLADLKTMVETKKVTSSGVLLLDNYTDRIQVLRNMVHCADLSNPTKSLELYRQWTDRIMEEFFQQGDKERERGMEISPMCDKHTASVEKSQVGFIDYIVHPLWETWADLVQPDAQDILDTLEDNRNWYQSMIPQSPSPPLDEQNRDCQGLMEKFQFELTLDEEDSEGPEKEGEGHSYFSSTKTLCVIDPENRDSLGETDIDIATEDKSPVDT
Summary of the method: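 HEK293 ACTOne cells with CNG channel (1000/well), endogenous PDE4; membrane potential dye, compounds up to 22.9 uM final. Fluorescence Ex 535/Em 590; RO 20-1724 (100 uM final) as reference.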

[19] = molecular target: Cytochrome P450 2C9 (Homo sapiens) (UniProt P11712); test: qHTS Assay for Inhibitors and Substrates of Cytochrome P450 2C9 (AID 883); details: recombinant CYP2C9, luciferin-H luminescence, 60 min; series mostly up to 57.1 µM; further: on the % scale 0 is the no-effect control and ±100 the full control effect; nearly all actives have a fitted effect of over 60% in size
Chain of Cytochrome P450 2C9 (Homo sapiens) (P11712 whole entry, looked up): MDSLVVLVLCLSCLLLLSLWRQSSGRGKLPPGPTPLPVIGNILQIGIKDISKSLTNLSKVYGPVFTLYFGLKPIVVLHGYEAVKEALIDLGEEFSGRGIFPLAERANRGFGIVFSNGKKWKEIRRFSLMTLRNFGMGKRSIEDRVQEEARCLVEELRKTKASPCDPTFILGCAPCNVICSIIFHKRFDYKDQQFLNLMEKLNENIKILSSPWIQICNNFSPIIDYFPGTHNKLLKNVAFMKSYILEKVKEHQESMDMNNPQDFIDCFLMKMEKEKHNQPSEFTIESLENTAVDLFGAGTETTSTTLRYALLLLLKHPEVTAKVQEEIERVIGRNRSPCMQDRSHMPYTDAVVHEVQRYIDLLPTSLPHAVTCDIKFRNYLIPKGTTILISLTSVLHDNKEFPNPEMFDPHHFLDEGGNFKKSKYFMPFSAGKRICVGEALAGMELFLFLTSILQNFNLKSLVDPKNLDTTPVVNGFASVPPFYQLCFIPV
Summary of the method: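 Signal: luciferase luminescence reporting luciferin produced by CYP2C9. Conditions: 10nM enzyme, Luciferin-H 100uM at KM, 25mM KPO4, 37C, 60 min NADPH-driven reaction. Reference: 57uM sulphaphenazole as 100% inhibition.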

| SMILES | Potency [1] [µM] | activity change, negative = inhibition [2] [%] | Potency [3] | activity change, negative = inhibition [4] [%] | activity, negative = inhibition [5] [%] | Potency [6] [µM] | Potency [7] [µM] | Potency [8] | Potency [9] | Potency [10] | Potency [11] | Potency [12] | Potency [13] | Potency [14] | outcome [15] | Potency [16] | Potency [17] | Potency [18] | activity change, negative = inhibition [19] |
| --- | --- | --- | --- | --- | --- | --- | --- | --- | --- | --- | --- | --- | --- | --- | --- | --- | --- | --- | --- |
| N#Cc1cccc(-c2nccc(NCc3cccs3)n2)c1 | > 11.4 | -27.8 | 0.251 µM (active) | 11.9 | -14.7 | > 46 | > 46 | inactive | inactive | 3.98 µM (active) | 7.08 µM (active) | 6.31 µM (active) | 8.91 µM (active) | inactive | inactive | – | – | – | – |
| CN(C)c1ccc(-c2cncnc2N(C)Cc2ccco2)cc1 | > 11.4 | -22.2 | 0.631 µM (active) | -8.48 | -5.82 | > 46 | > 46 | – | inactive | 0.251 µM (active) | 15.8 µM (active) | 17.8 µM (active) | inactive | inactive | inactive | 631 nM (active) | – | – | – |
| CN(C)Cc1ccccc1-c1nc(NC2CC2)c2ccccc2n1 | > 11.4 | 1.1 | 5.01 µM (active) | -22.4 | 7.64 | > 46 | > 46 | inactive | inactive | – | inactive | inactive | inactive | inactive | inactive | – | 3.98 µM (active) | – | – |
| COc1ccc(-n2c(=O)c(CCc3ccccc3)nc3cncnc32)cc1 | > 11.4 | -15.2 | 25.1 µM (active) | -3.92 | – | > 9.22 | > 46 | inactive | – | – | inactive | inactive | inactive | inactive | inactive | – | – | – | – |
| COc1cccc(Cn2c(=O)c(-c3cccs3)nc3cnc(OCc4ccccc4)nc32)c1 | > 11.4 | 27.9 | 1.58 µM (active) | 3.84 | – | > 9.22 | > 46 | inactive | inactive | – | inactive | inactive | inactive | inactive | inactive | – | – | inactive | – |
| COc1cccc(-c2nccc(NCc3cccnc3)n2)c1 | > 11.4 | -20.9 | 0.158 µM (active) | 8.95 | -2.24 | > 46 | > 46 | – | inactive | – | 7.08 µM (active) | 7.08 µM (active) | 6.31 µM (active) | inactive | inactive | 1260 nM (active) | – | inactive | – |
| CCNc1ncc2nc(-c3ccccc3)c(=O)n(CCOC)c2n1 | > 11.4 | 22.2 | 3.16 µM (active) | 22.8 | – | > 9.22 | > 46 | inactive | inactive | – | inactive | inactive | inactive | inactive | inactive | – | 3.16 µM (active) | inactive | – |
| COc1ccc(-c2nc3cnc(OC)nc3n(C)c2=O)cc1 | > 11.4 | 8.21 | 2.51 µM (active) | -0.516 | 15.6 | > 9.22 | – | inactive | inactive | – | inactive | inactive | inactive | inactive | inactive | – | – | inactive | – |
| CN(C)Cc1ccccc1-c1nccc(N(C)Cc2ccco2)n1 | > 11.4 | -20 | 7.94 µM (active) | -23.2 | 0.0679 | > 46 | > 46 | inactive | inactive | – | inactive | inactive | inactive | inactive | inactive | – | 0.794 µM (active) | – | – |
| O=c1c(-c2ccc(F)cc2)nc2cncnc2n1-c1ccccc1 | > 11.4 | -2.6 | 7.94 µM (active) | 11.8 | -3.31 | > 9.22 | > 46 | inactive | inactive | – | inactive | inactive | inactive | inactive | inactive | – | – | – | – |
| COCCn1c(=O)c(-c2cn(C)c3ccccc23)nc2cnc(OCc3ccccc3)nc21 | > 11.4 | -1.93 | 5.01 µM (active) | -4.76 | 23.6 | > 9.22 | > 46 | inactive | inactive | – | inactive | inactive | inactive | inactive | inactive | – | – | – | – |
| COc1ccccc1CNc1cc(-c2ccccc2C(F)(F)F)ncn1 | > 11.4 | -11.1 | 15.8 µM (active) | -8.05 | 9.59 | – | > 46 | inactive | – | 1 µM (active) | inactive | inactive | inactive | inactive | inactive | inactive | – | inactive | 8.84% [at 2.29 µM] |
